Cruzain noTriton: inhibitors of Trypanosoma cruzi cruzain without detergent | P25779 | purified cruzain, Z-FR-AMC fluorescence, no detergent | Potency, µM, inactives show max response, negative = inhibition, most hits filed as inhibitors | 2.3% of 200,000 active;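 also: plate controls were enzyme without inhibitor for no effect and buffer without enzyme for full effect; nearly all actives have a fitted effect of over 40% in size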
Target sequence (P25779 123-467 limits assumed): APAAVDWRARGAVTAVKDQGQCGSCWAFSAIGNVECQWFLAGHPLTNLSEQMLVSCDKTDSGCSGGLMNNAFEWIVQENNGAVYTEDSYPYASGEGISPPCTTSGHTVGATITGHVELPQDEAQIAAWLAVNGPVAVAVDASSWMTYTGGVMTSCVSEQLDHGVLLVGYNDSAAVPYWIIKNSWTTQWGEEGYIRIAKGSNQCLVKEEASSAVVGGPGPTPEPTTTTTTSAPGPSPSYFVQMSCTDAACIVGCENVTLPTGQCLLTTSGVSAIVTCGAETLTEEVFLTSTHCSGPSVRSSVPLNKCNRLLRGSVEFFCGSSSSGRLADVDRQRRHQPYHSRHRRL
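Purified cruzain at 1.5 nM, pre-incubated 15 min with compound at room temperature in 100 mM sodium acetate pH 5.5, 5 mM DTT, 0.00005% Triton X-100. Reaction started with 2 uM Z-FR-AMC; AMC fluorescence increase over 60 s gives rate.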
Giardia FBPA inh-1: Giardia lamblia aldolase inhibition. A8B2U2. purified Giardia FBPA. Potency, µM (top dose mostly 59.6 µM), for inactives: top-dose activity, negative = inhibition, hits mostly inhibitors. 0.71% of 290,000 active. AID 2451; also: nearly all actives have a fitted effect of over 55% in size
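Giardia FBPA (40 nM reagent) was preincubated 10 min at RT with compound (up to 57.5 uM final), then substrate plus GAPDH/TPI/NAD/arsenate coupling system with diaphorase/resazurin was added; resorufin fluorescence (525/598 nm) was read after 20 min.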
Cruzain inh Det: blocks cruzain activity in presence of Triton detergent; Potency, µM, for the others: max response, negative = inhibition, usual class: inhibitors; P25779; 0.43% of 200,000 active; purified cruzain, Z-FR-AMC fluorescence, 0.01% Triton; AID 1478;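 also: plate controls were neutral wells for no effect and buffer without enzyme for full effect; nearly all actives have a fitted effect of over 40% in size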
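Steps: dispense cruzain (1.5 nM final) in acetate buffer pH 5.5 with DTT and 0.01% Triton X-100; pin-transfer compounds; incubate 15 min RT; add Z-FR-AMC (2 uM final); read fluorescence every 30 s, using the 60 s intensity change.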
Giardia growth: blocks growth of Giardia lamblia trophozoites | shares compounds with Giardia FBPA inh-1 | Giardia lamblia trophozoite growth inhibition | Potency, µM (top dose mostly 57.5 µM), for the others: at the highest dose activity change, negative = inhibition, usual class: inhibitors | 5% of 1,500 active | AID 2785;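 also: trophozoites exposed to compound for 48 h at 37 °C; nearly all actives have a fitted effect of over 70% in size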
Mammal cell tox: counter-screen for Giardia aldolase inhibitors: mammalian cell toxicity. shares compounds with Giardia FBPA inh-1. mammalian cell viability counter-screen, qHTS. Potency, µM (top dose mostly 57.5 µM), for the others: at the highest dose viability change, negative = toxicity, usual class: inhibitors. 4% of 1,500 active. AID 2786;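 also: Chinese hamster ovary cells used as mammalian cytotoxicity surrogate; viability measured as cellular ATP by luminescence; compound exposure lasted 48 h before reading; nearly all actives have a fitted effect of over 60% in size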
Giardia FBPA inh-2: confirmation of Giardia fructose-bisphosphate aldolase inhibitors | shares compounds with Giardia FBPA inh-1 | purified Giardia aldolase enzyme activity, qHTS | Potency, µM (doses to about 57.5 µM), without a hit: at the top dose activity change, negative = inhibition, most hits filed as inhibitors | 5% of 1,500 active | AID 2787; also: nearly all actives have a fitted effect of over 45% in size
Rabbit aldolase: blocks rabbit muscle aldolase in Giardia aldolase selectivity test; Rabbit muscle FBPA enzyme inhibition, selectivity counter-screen; 4% of 1,500 active; shares compounds with Giardia FBPA inh-1; Potency, µM (series often up to 57.5 µM), inactives show top-dose activity, negative = inhibition, most hits filed as inhibitors; AID 2794; also: nearly all actives have a fitted effect of over 60% in size
Target sequence (P00883 whole entry, looked up): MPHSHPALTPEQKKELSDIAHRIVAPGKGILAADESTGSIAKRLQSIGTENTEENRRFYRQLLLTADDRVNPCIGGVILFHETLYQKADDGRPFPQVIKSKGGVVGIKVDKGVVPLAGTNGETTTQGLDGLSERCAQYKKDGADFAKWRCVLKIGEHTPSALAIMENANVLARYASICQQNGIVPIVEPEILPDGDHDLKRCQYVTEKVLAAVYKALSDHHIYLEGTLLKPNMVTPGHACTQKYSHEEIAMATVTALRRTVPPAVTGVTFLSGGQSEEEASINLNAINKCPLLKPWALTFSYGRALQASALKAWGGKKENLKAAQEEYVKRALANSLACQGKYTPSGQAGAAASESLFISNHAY
GAPDH counter: GAPDH inhibition flagged for Giardia aldolase hits | shares compounds with Giardia FBPA inh-1 | GAPDH coupling enzyme counterscreen, biochemical, qHTS | Potency, µM (top dose mostly 57.5 µM), without a hit: at the top dose activity change, negative = inhibition, hits mostly inhibitors | 6% of 1,500 active | AID 2795; also: nearly all actives have a fitted effect of over 55% in size
Numbers without * were called inactive; ? = inconclusive; / = not tested or not shown; [ ] = remark or other dose. This excerpt belongs to a sample that is enriched for hits. Calls follow the shape of the dose curve; as a rule, active = well fitted curve in the direction sought with a large enough effect; inconclusive = small, poorly fitted or top-dose-only effect, or another doubt; inactive = no such curve, though single readings can be large; an effect the other way counts as inactive or inconclusive. Unless noted, % is scaled to controls: 0 for no effect and ±100 for the full control effect; potency is read from the fitted curve at half-maximal effect.

SMILES	Cruzain noTriton	Giardia FBPA inh-1	Cruzain inh Det	Giardia growth	Mammal cell tox	Giardia FBPA inh-2	Rabbit aldolase	GAPDH counter
Cc1ccc(NC(=O)Cn2c(=O)n(Cc3ccc(C(=O)NCc4ccc5c(c4)OCO5)cc3)c(=O)c3ccccc32)cc1	?	/	-4%	/	/	/	/	/
COc1cccc(-c2nnc3n2N=C(c2ccccc2OC)CS3)c1	/	-15%	/	/	/	/	/	/
N#Cc1ccccc1S(=O)(=O)N1CCN(CC(O)COc2ccccc2F)CC1 (stereo not drawn)	/	16µM*	/	?	-10%	8%	3%	9%
CCn1nnc(NC(=O)c2ccc(-c3ccccc3[N+](=O)[O-])o2)n1	/	-9%	/	/	/	/	/	/
COc1ccc(-c2cc(-c3ccco3)[nH]c(=O)c2C#N)cc1OC	/	16µM*	/	19%	-14%	-15%	-11%	-4%
c1cc(CCN2CCCCC2)ccn1	-1%	/	5%	/	/	/	/	/
CCOC(=O)/C=C/C(=O)Nc1ccc(-c2nnc3n2CCCCC3)cc1	/	7%	/	/	/	/	/	/
O=C(NC(=S)Nc1ncccn1)c1ccc(F)cc1	/	6.3µM*	/	?	-8%	2%	6%	11%
COc1cccc2sc(N(Cc3cccnc3)C(=O)c3ccc4c(c3)OCCO4)nc12	?	/	1%	/	/	/	/	/
NCc1c(O)ccc2ccccc12	/	-10%	/	-2%[38.3 µM]	-9%	1.6µM*	?	?
Cn1c(=O)c(C(=O)COC(=O)c2cc(C(F)(F)F)nc3ccccc23)c(N)n(Cc2ccccc2)c1=O	-12%	6%	-4%	/	/	/	/	/
Cc1ccc(C=C2C(Cl)=C(Cl)C(Cl)=C2Cl)cc1	/	16µM*	/	-10%[10.4 µM]	9%	2%	9%	15%
O=S(=O)(c1ccccc1)N1CCN(CC(O)COc2ccc3c(c2)CCC3)CC1 (stereo not drawn)	10%	-2%	-3%	/	/	/	/	/
COc1ccc(-c2nc(-c3ccccc3)[nH]c(=O)c2C#N)cc1	?	7%	-10%	/	/	/	/	/
O=C(CCC(=O)c1ccc(F)cc1)Nc1ccccc1Cl	-10%	3%	-3%	/	/	/	/	/
Cc1ccc(-n2cnc3cc(C(=O)NCc4ccc(F)cc4)ccc32)c(C)c1	10%	/	1%	/	/	/	/	/
COCCOC(=O)c1c(N)n(Cc2ccco2)c2nc3ccccc3nc12	0%	7.1µM*	-5%	-5%[38.3 µM]	7%	-11%	-6%	-9%
CC1CCN(c2cc(N3CCOCC3)c([N+](=O)[O-])cc2F)CC1	4%	2%	-8%	/	/	/	/	/
CC(C)C(=O)NC(c1ccco1)c1ccc2cccnc2c1O (stereo not drawn)	-8%	?	0%	/	/	/	/	/
COc1ccc(CCNCc2cc(C)n(-c3ccc(OC)cc3)c2C)cc1	/	14µM*	/	6%[10.4 µM]	-2%	6%	-5%	1%
Cc1ccc2nc(-c3ccc(NS(=O)(=O)c4ccccc4)cc3)sc2c1	-19%	2%	-5%	/	/	/	/	/
CC(C)CNC(=O)c1c(N)n(Cc2ccco2)c2nc3ccccc3nc12	?	-12%	-13%	/	/	/	/	/
O=C1C=CC(=O)C(Cl)=C1	-8%	?	-1%	/	/	/	/	/
C1CCCCCC(=NNc2nn[nH]n2)CCCCC1	/	16µM*	/	-22%	2%	6%	4%	4%
O=[N+]([O-])c1ccccc1/C=N/n1c(C(F)(F)F)n[nH]c1=S	/	18µM*	/	-2%[10.4 µM]	4%	?	?	?
SMILES	Cruzain noTriton	Giardia FBPA inh-1	Cruzain inh Det	Giardia growth	Mammal cell tox	Giardia FBPA inh-2	Rabbit aldolase	GAPDH counter
COc1ccc(S(=O)(=O)Nc2ncccn2)cc1	/	1%	/	/	/	/	/	/
CCn1c(=O)c(C(=O)CN(C)Cc2cccc(OC)c2OC)c(N)n(Cc2ccccc2)c1=O	8%	16µM*	0%	34%	-7%	2%	4%	-9%
Cc1ccc(S(=O)(=O)Nc2ncccn2)cc1	/	22µM*	/	-7%	21%	5%	18%	6%
CN1CCO/C1=C(\C(Cl)=C(Cl)Cl)[N+](=O)[O-]	/	18µM*	/	-29%	-9%	-3%	5%	4%
COc1cc(C2CC(=O)N(Cc3ccc(F)cc3)c3ccccc3S2)cc(OC)c1OC (stereo not drawn)	?	/	-6%	/	/	/	/	/
COc1ccc(-c2cc(=O)[nH]c(=S)[nH]2)cc1	/	16µM*	/	?	6%	6%	16%	4%
CCOC(=O)c1sc(NC(=O)Nc2ccc(Cl)cc2)cc1C	-8%	-7%	-2%	/	/	/	/	/
COc1ccc(-c2cc(=O)c3cc(OC)ccc3[nH]2)cc1	-5%	0%	0%	/	/	/	/	/
CCOC(=O)C(C)(C)[C@H](O)C(C)C	-9%	/	4%	/	/	/	/	/
COc1cc(/C=N/Nc2nc(=O)[nH]nc2C)cc([N+](=O)[O-])c1O	/	20µM*	/	?	19%	-15%	-21%	-15%
Cc1cc(C)nc(NN=C2CCCC2)n1	0%	?	1%	/	/	/	/	/
COc1cccc(CN2CCNCC2)c1	/	3.5µM*	/	?	-2%	8%	3%	7%
S=c1[nH]nc(-c2ccn[nH]2)n1-c1ccccc1Cl	/	20µM*	/	45µM*	-11%	0%	-1%	5%
COC(=O)CC(NC(=S)N1CC2C[C@@H](C1)Cn1c2cccc1=O)C(=O)OC (stereo partly drawn)	/	7%	/	/	/	/	/	/
O=C(O)/C(Cc1cn[nH]n1)=N\O	7%	/	-2%	/	/	/	/	/
CCNC(=S)N/N=C(\C)c1ccco1	/	18µM*	/	6%	-3%	7%	5%	6%
CCn1ncc(-c2ccnc3cc(C(=O)O)nn23)c1C	/	16µM*	/	23%	25%	-2%	-4%	-2%
O=C(Nc1ccc(Cl)cc1Cl)c1cc(S(=O)(=O)N2CCC3(CC2)OCCO3)ccc1F	10%	/	1%	/	/	/	/	/
O=[N+]([O-])c1ccccc1/C=N/n1c(C2CCCCC2)n[nH]c1=S	5%	-2%	-4%	/	/	/	/	/
COc1cccc(C2CC(=O)Nc3c2c(=O)n(C)c2nc4ccccc4n32)c1 (stereo not drawn)	-5%	/	-4%	/	/	/	/	/
COc1ccc(S(=O)(=O)NCCc2csc3nc(-c4ccc(Cl)cc4)nn23)cc1C	-3%	/	-6%	/	/	/	/	/
CCc1ccccc1NC(=O)c1nn(-c2ccc(C)cc2)c(=O)c2c1c1ccccc1n2C	6%	/	-3%	/	/	/	/	/
CCN(CC)CCCNC(=O)c1ccc2c(c1)N(Cc1c(F)cccc1Cl)C(=O)c1ccccc1S2	13%	/	16%	/	/	/	/	/
[Cu].[NH-][C@H](CC(=O)O)C(=O)O.[NH-][C@H](CC(=O)O)C(=O)O	6%	/	3%	/	/	/	/	/

Screening data deposited in PubChem by National Center for Advancing Translational Sciences (NCATS).
